According to article PMC5540273 (PLoS ONE, 2017):

These compounds were tested on CDK8. Details: concentration: 1 μM, replicates: in singlicate; n = 1.
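Further: KINOMEscan kinase panel screen.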

| Structure (SMILES) | %Inh [%] |
| --- | --- |
| COc1cc2nccc(Nc3ccc(NC(=O)c4ccc(C)cc4)c(O)c3)c2cc1OC.Cl [GW440132] | 33 |
| Nc1ncnc2[nH]c(-c3ccccc3)nc12 [AH5015] | 0 |
| Cl.NC(=O)c1cccc(Nc2nccc(Nc3ccc(Oc4cccc(Cl)c4)c(Cl)c3)n2)c1 [GW659008] | 28 |
| COC(=O)c1c(-c2ccccc2)c2cc(OC)ccc2c(=O)n1Cc1ccccc1 | 7 |
| CN(C)CCN(C)C(=O)c1cc(-c2ccncc2)c(-c2ccc(Cl)c(O)c2)o1.Cl.Cl [SB-710397] | 37 |
| CS(=O)(=O)c1ccc(-c2c(-c3ncn[nH]3)sc(N3CCOCC3)c2C#N)cc1 | 18 |
| CC(=O)Nc1nc2cnc(Nc3cc(NC(=O)c4cccc(CCC#N)c4)ccc3C)nc2s1 | 5 |
| COc1ccc(Nc2nccc(NCCNC(=O)Nc3ccccc3F)n2)cc1 [GSK1379901] | 0 |
| CN1C(=O)C(Nc2ccc(Cl)c(C(=O)O)c2)=C(c2ccc(Cl)cc2)C1=O [SB-404290] | 0 |
| Cn1cncc1-c1ccc2ncnc(Nc3ccc(OCc4ccccc4)cc3)c2c1 [GW320571] | 29 |
| COc1cc2ncn(-c3cc(OCC4CCCO4)c(C(N)=O)s3)c2cc1OC (centres unmarked) [GSK204607] | 32 |
| COc1ccccc1-c1ccc2c(NC(=O)C3CC3)n[nH]c2n1 [SB-711239] | 44 |
| CSc1nn2c(=O)cc(N3CCOCC3)nc2n1Cc1cccc(C(F)(F)F)c1C [GSK2363608] | 0 |
| Cc1c(Cn2ccn3c(=O)cc(N4CCOCC4)nc23)cccc1C(F)(F)F [GSK2289044] | 0 |
| Cc1ccc(NC(=O)Nc2cccc(Cl)c2)cc1-c1ccc(C(=O)Nc2ccncc2)cc1 [GSK1398468] | 0 |
| Cl.Oc1ccc(-c2nc(-c3ccccc3)[nH]c2-c2ccncc2)cc1 [SB-428218] | 0 |
| C[C@@H]1CCCCN1c1cc(-c2ccc3c(N)n[nH]c3c2)nc(N)n1 [GSK2258759] | 20 |
| COC(=O)c1c(-c2ccccc2)c2cc(C(=O)O)ccc2c(=O)n1Cc1ccccc1 | 13 |

| Structure (SMILES) | %Inh [%] |
| --- | --- |
| Cc1cccc(-c2nc(Nc3ccc4[nH]ncc4c3)c3ccccc3n2)n1 [GW857175] | 0 |
| Nc1nc(-c2nccs2)c(-c2ccnc3ccccc23)s1 [GW693542] | 14 |
| Cc1c(O)cccc1Nc1ccnc2ccc(C(F)(F)F)cc12.Cl [GW466413] | 18 |
| O=C(Nc1ccc2c(c1)OCO2)NC1CCN(c2ccnc(Nc3ccc(F)cc3)n2)C1 (centres unmarked) [GSK1379724] | 33 |
| Cc1ccccc1-n1cnc2c(N)ncnc21 [SKF-97510] | 0 |
| Cc1ccc(C(=O)Nc2ccc(Nc3ccnc4cc(-c5ccccn5)ccc34)cc2O)cc1.Cl [GW440146] | 23 |
| COc1ccc(Nc2nccc(-c3cccc(NC(=O)c4cc5cc(F)ccc5[nH]4)c3)n2)cc1 [GSK1229782] | 56 |
| COc1cccc(-c2cc(-c3c[nH]nc3-c3ccccn3)ccn2)c1 [GW680338] | 44 |
| Cc1cccc(-c2nc(-c3ccc(S(C)(=O)=O)cc3)sc2-c2ccnc(NCCc3ccccc3)c2)c1 | 15 |
| Clc1cc(Cl)cc(Nc2ccnc(Nc3cc(Cl)cc(Cl)c3)n2)c1 [GSK175726] | 0 |
| O=C(Nc1n[nH]c2nc(-c3nccs3)c(Br)cc12)C1CC1 [SB-742251] | 25 |
| O=C(Nc1n[nH]c2cc(-c3cccc(F)c3F)ccc12)C1CC1 [SB-733894] | 89 |
| Cc1nnc(-c2ccc3occ(-c4ccc(S(C)=O)cc4)c3c2)[nH]1 (centres unmarked) | 0 |
| Cc1cccc(-c2nc(C)cc(Nc3ccncc3)n2)n1 [GSK257997] | 0 |
| NC(=O)c1nnc2ccccc2c1N | 26 |
| O=c1cc(N2CCOCC2)nc2n(Cc3cccc(Cl)c3Cl)ccn12 [GSK2286295] | 0 |
| CS(=O)(=O)c1ccc(-c2nc3n(c2-c2ccncc2)CCC3)cc1 [SKF-105942] | 0 |
| COc1ccc(C2=C(Nc3cccc(C(=O)O)c3)C(=O)NC2=O)cc1 [SB-390765] | 0 |

Each compound was assayed on CDK9. Details: concentration: 1 μM, replicates: in singlicate; n = 1.

| Structure (SMILES) | %Inh [%] |
| --- | --- |
| COc1cc2nccc(Nc3ccc(NC(=O)c4ccc(C)cc4)c(O)c3)c2cc1OC.Cl [GW440132] | 0 |
| Nc1ncnc2[nH]c(-c3ccccc3)nc12 [AH5015] | 0 |
| Cl.NC(=O)c1cccc(Nc2nccc(Nc3ccc(Oc4cccc(Cl)c4)c(Cl)c3)n2)c1 [GW659008] | 0 |
| COC(=O)c1c(-c2ccccc2)c2cc(OC)ccc2c(=O)n1Cc1ccccc1 | 9 |
| CN(C)CCN(C)C(=O)c1cc(-c2ccncc2)c(-c2ccc(Cl)c(O)c2)o1.Cl.Cl [SB-710397] | 0 |
| CS(=O)(=O)c1ccc(-c2c(-c3ncn[nH]3)sc(N3CCOCC3)c2C#N)cc1 | 6 |
| CC(=O)Nc1nc2cnc(Nc3cc(NC(=O)c4cccc(CCC#N)c4)ccc3C)nc2s1 | 0 |
| COc1ccc(Nc2nccc(NCCNC(=O)Nc3ccccc3F)n2)cc1 [GSK1379901] | 1 |
| CN1C(=O)C(Nc2ccc(Cl)c(C(=O)O)c2)=C(c2ccc(Cl)cc2)C1=O [SB-404290] | 0 |
| Cn1cncc1-c1ccc2ncnc(Nc3ccc(OCc4ccccc4)cc3)c2c1 [GW320571] | 0 |
| COc1cc2ncn(-c3cc(OCC4CCCO4)c(C(N)=O)s3)c2cc1OC (centres unmarked) [GSK204607] | 0 |
| COc1ccccc1-c1ccc2c(NC(=O)C3CC3)n[nH]c2n1 [SB-711239] | 0 |
| Cc1c(Cn2ccn3c(=O)cc(N4CCOCC4)nc23)cccc1C(F)(F)F [GSK2289044] | 0 |
| Cc1ccc(NC(=O)Nc2cccc(Cl)c2)cc1-c1ccc(C(=O)Nc2ccncc2)cc1 [GSK1398468] | 0 |
| Cl.Oc1ccc(-c2nc(-c3ccccc3)[nH]c2-c2ccncc2)cc1 [SB-428218] | 0 |
| C[C@@H]1CCCCN1c1cc(-c2ccc3c(N)n[nH]c3c2)nc(N)n1 [GSK2258759] | 0 |
| COC(=O)c1c(-c2ccccc2)c2cc(C(=O)O)ccc2c(=O)n1Cc1ccccc1 | 0 |
| Cc1cccc(-c2nc(Nc3ccc4[nH]ncc4c3)c3ccccc3n2)n1 [GW857175] | 0 |

| Structure (SMILES) | %Inh [%] |
| --- | --- |
| Nc1nc(-c2nccs2)c(-c2ccnc3ccccc23)s1 [GW693542] | 0 |
| Cc1c(O)cccc1Nc1ccnc2ccc(C(F)(F)F)cc12.Cl [GW466413] | 0 |
| O=C(Nc1ccc2c(c1)OCO2)NC1CCN(c2ccnc(Nc3ccc(F)cc3)n2)C1 (centres unmarked) [GSK1379724] | 0 |
| Cc1ccccc1-n1cnc2c(N)ncnc21 [SKF-97510] | 0 |
| Cc1ccc(C(=O)Nc2ccc(Nc3ccnc4cc(-c5ccccn5)ccc34)cc2O)cc1.Cl [GW440146] | 0 |
| COc1ccc(Nc2nccc(-c3cccc(NC(=O)c4cc5cc(F)ccc5[nH]4)c3)n2)cc1 [GSK1229782] | 0 |
| COc1cccc(-c2cc(-c3c[nH]nc3-c3ccccn3)ccn2)c1 [GW680338] | 0 |
| Cc1cccc(-c2nc(-c3ccc(S(C)(=O)=O)cc3)sc2-c2ccnc(NCCc3ccccc3)c2)c1 | 1 |
| Clc1cc(Cl)cc(Nc2ccnc(Nc3cc(Cl)cc(Cl)c3)n2)c1 [GSK175726] | 13 |
| O=C(Nc1n[nH]c2nc(-c3nccs3)c(Br)cc12)C1CC1 [SB-742251] | 0 |
| O=C(Nc1n[nH]c2cc(-c3cccc(F)c3F)ccc12)C1CC1 [SB-733894] | 5 |
| Cc1nnc(-c2ccc3occ(-c4ccc(S(C)=O)cc4)c3c2)[nH]1 (centres unmarked) | 0 |
| Cc1cccc(-c2nc(C)cc(Nc3ccncc3)n2)n1 [GSK257997] | 95.9 |
| NC(=O)c1nnc2ccccc2c1N | 15 |
| O=c1cc(N2CCOCC2)nc2n(Cc3cccc(Cl)c3Cl)ccn12 [GSK2286295] | 14 |
| CS(=O)(=O)c1ccc(-c2nc3n(c2-c2ccncc2)CCC3)cc1 [SKF-105942] | 100 |
| COc1ccc(C2=C(Nc3cccc(C(=O)O)c3)C(=O)NC2=O)cc1 [SB-390765] | 1 |
